LMNA splice mod: changes lamin A minigene splicing in HeLa cells. HeLa LMNA splicing GFP/RFP minigene ratio, 48 h. Potency, µM (top dose mostly 46.1 µM), most hits filed as inhibitors. 200,000 compounds, 0.01% hits. AID 1487; active = well fitted inhibition curve with a large enough effect in the signal ratio, with a control signal flat, not every such curve was filed as active; inconclusive = small, poorly fitted or top-dose-only effect, or effect the other way, or a change in a side signal; the % refers to the signal ratio
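S3 HeLa stable clones carrying a lamin A-EGFP splicing minigene plus DsRed2 were seeded at 600 cells/well in Opti-MEM with 2% FBS, pin-dosed and incubated 48 h at 37°C. Acumen cytometry (488 nm) gave the GFP/RFP total-intensity ratio.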
PNC inhibitor: perinucleolar compartment assembly inhibition | PC3M PTB-GFP, PNC prevalence imaging, 16 h; active compounds read low | activity change (PNC), negative = inhibition, % at 10 µM | 140,000 compounds, 3.1% hits;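 active = readout at or below -70, meaning at least 70% loss of cells showing the perinucleolar compartment, a nuclear body marking cancer cells; inconclusive = readout between -30 and a set limit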
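Read-out is percentage of cells bearing a perinucleolar compartment, from automated 20x imaging of fixed, Hoechst-stained PC3M PTB-GFP cells. Cells were seeded 4 h, then exposed 16 h to compound (23 nl of library stock) in duplicate plates.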
HPGD block: HPGD (human) dehydrogenase inhibition; P15428; purified HPGD, NADH fluorescence kinetic, PGE2 substrate; Potency, µM, usual class: inhibitors; 150,000 compounds, 4.3% hits
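NADH formation kinetics: reaction with 30 uM PGE2 and 1 mM NAD+ (final), 20 nM enzyme, Tris-HCl pH 8 with Tween 20, after 15 min compound preincubation at room temperature. Fluorescence change, last versus first of five reads.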
ALDH1A1 block: blocks purified human ALDH1A1 activity; Potency, µM (top dose mostly 75.3 µM), usual class: inhibitors; Purified ALDH1A1, NADH fluorescence, propionaldehyde substrate; 220,000 compounds, 7.3% hits; AID 1030
Target sequence (P00352 whole entry, looked up): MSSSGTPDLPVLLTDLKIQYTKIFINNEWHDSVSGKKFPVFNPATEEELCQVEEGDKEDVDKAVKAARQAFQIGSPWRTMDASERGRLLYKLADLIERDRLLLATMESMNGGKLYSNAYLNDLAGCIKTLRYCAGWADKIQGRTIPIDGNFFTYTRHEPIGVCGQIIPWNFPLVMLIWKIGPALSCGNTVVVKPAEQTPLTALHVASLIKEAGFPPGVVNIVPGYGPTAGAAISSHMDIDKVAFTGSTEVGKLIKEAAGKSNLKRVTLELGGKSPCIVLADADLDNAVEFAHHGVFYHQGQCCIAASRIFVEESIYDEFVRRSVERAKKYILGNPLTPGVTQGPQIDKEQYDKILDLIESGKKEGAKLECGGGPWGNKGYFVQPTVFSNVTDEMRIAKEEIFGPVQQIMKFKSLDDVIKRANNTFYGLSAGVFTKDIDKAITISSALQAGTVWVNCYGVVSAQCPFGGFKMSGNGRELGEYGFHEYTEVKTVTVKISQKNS
ALOX12 inhib: inhibitors of human 12-lipoxygenase (ALOX12); 150,000 compounds, 0.12% hits; P18054; Potency, µM (highest dose often 57.1 µM), actives largely listed as inhibitors; purified 12-hLO, xylenol orange hydroperoxide absorbance; active = well fitted inhibition curve with a large enough effect; inconclusive = small, poorly fitted or top-dose-only effect; note: nearly all actives have a fitted effect of over 55% in size
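Purified human 12hLO (150 nM), preincubated 15 min with compound, then 40 uM arachidonic acid for 30 min, room temperature, Hepes pH 7.0 with 0.01% Triton X-100. Hydroperoxide detected by ferrous iron/xylenol orange; 573/405 nm absorbance ratio gives reaction progress.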
Numbers stand for hits; n = inactive; u = inconclusive; x = no result shown; ! = a repeat was not active; [ ] = remark or other dose. In the library only some 10% were active in any assay of this set; here they are far more common. Unless noted, calls come from the whole dose curve; as a rule, active = well fitted inhibition curve with a large enough effect (not every such curve was filed as active); inconclusive = small, poorly fitted or top-dose-only effect, or another doubt; inactive = no such curve, though single readings can be large or run the other way.

SMILES | LMNA splice mod | PNC inhibitor | HPGD block | ALDH1A1 block | ALOX12 inhib
O=C(O)c1ccc(Sc2nnc(-c3cccc(Br)c3)o2)c([N+](=O)[O-])c1 | u | n | 14.1µM | n | n
COc1ccc(OC)c(NC(=O)c2csnn2)c1 | n | x | x | x | x
CCOC(=O)c1ccc(S(=O)(=O)NCC(c2ccc(N(C)C)cc2)c2c[nH]c3ccccc23)cc1 (configuration not stated) | n | n | n | n | n
O=C(NCCN1CCOCC1)c1ccc2c(c1)N(Cc1ccccc1F)C(=O)CS2 | n[0.0737 µM] | n | n | n | n
COc1ccc(C2=NN(C(N)=S)C(c3ccco3)C2)cc1 (configuration not stated) | n | x | x | 18µM | x
Cc1cccc(NS(=O)(=O)c2ccc3c(c2)C(C)(C)C(=O)N3C)c1 | n | x | x | x | x
COCC(C)NC(=O)c1noc2c1CCc1cc(OC)ccc1-2 (configuration not stated) | n | n | n | n | n
CCCC(c1nnnn1C1CCCC1)N1CCN(C(=O)c2ccco2)CC1 (configuration not stated) | n | n | n | u | n
COc1cc2cccc(OC)c(=O)c2c(OC)c1OC | n[9.22 µM] | x | x | n | x
O=C(NCc1ccc(Cl)cc1)c1cc(-c2ccco2)on1 | n | n | x | u | n
CCOC(=O)Cn1c(=O)n(-c2ccc(Cl)cc2)c2nc(-c3ccc(Cl)cc3)nc(C(N)=O)c21 | n | x | x | x | x
O=C(Nc1ccc(CN2CCOCC2)cc1)c1ccc(N2CCCC2)c([N+](=O)[O-])c1 | n | x | x | 11µM | x
CC1CCN(C(=O)CN2c3ccc(Br)cc3-c3ccccc3S2(=O)=O)CC1 | n | x | x | x | x
COc1ccc(CCNC(=O)CN2CCN(c3cccc(C(F)(F)F)c3)CC2)cc1 | u | n | n | n | n
O=C(CSC1=NCCS1)Nc1ccc(F)cc1 | n | x | x | n | x
COc1ccc(CSc2nnc(NC(C)=O)s2)cc1[N+](=O)[O-] | n | x | x | n | x
Cc1sc2nc(CN3CCOCC3)[nH]c(=O)c2c1-c1ccccc1 | n | -110 | n | n | n
N[C@H](CO)Cc1cnc[nH]1 | x | x | n | n | n
Cn1cccc1CC(=O)NNC(=S)Nc1ccc(Cl)cc1 | n | n | n | u | n
Cc1cc(C)cc(N(CCC(=O)Nc2nnc(C)s2)S(=O)(=O)c2ccc(Cl)cc2)c1 | n | n | n | n | n
Cc1ccc2cc(CCNS(=O)(=O)c3ccc(F)cc3)c(=O)[nH]c2c1C | x | x | x | n | x
Cc1nc(N2CCN(C(=O)c3ccco3)CC2)c2c3c(sc2n1)CCCC3 | u | n | 16µM | 40µM | n
Cc1c(C(=O)N2CCCC2)sc(NC(=O)c2ccccc2)c1C#N | n | n | u | n | n
c1csc(C2=NNC(=NC3CCCCC3)SC2)c1 | n[9.22 µM] | x | x | u | x
Cn1cccc1C(=O)N1CCC2(CC1)CCN(c1ccc(-c3ccccc3)cc1)CC2 | x | x | n | n | n
SMILES | LMNA splice mod | PNC inhibitor | HPGD block | ALDH1A1 block | ALOX12 inhib
C/C(=C\c1ccco1)C1C(C#N)=C(N)OC2=C1C(=O)CC(C)(C)C2 (configuration not stated) | n | n | n | 13µM | n
Cc1ccc(/C=C/c2onc(C)c2S(=O)(=O)N2CCC(C(=O)Nc3cccc(C#N)c3)CC2)cc1 | n | x | x | x | x
S=C(Nc1ccccc1)NC1CCN(Cc2ccccc2)CC1 | x | x | x | 14µM | x
O=C1CC(c2ccco2)CC2=C1C=Nc1ccccc1N2 (configuration not stated) | n | u | n | 2µM | n
Cc1cccc(-c2nnc3n2N=C(c2ccccc2)CS3)c1 | n | n | n | n | n
CCN(CC)S(=O)(=O)c1cccc(C(=O)Nc2ccccc2C(=O)Nc2ccc(OC)cc2)c1 | n | x | x | x | x
O=C(O)/C=C(/C(=O)O)[C@]12CCN3CC4=CCO[C@@H]5CC(=O)N[C@@H]1[C@H]5[C@H]4C[C@H]32 | x | x | x | x | n[11.4 µM]
O=C(CSc1nc2ccc(NC(=O)C3CCCCC3)cc2s1)NCC1CCCO1 (configuration not stated) | u | n | 28.2µM | n | n
CCC(C(=O)O)N1C(=O)/C(=C/c2cccn2C)SC1=S (configuration not stated) | n | n | u | n | n
Cn1cc(-c2nc3cnc(Oc4ccccc4)nc3n(C)c2=O)c2ccccc21 | u | x | x | n | x
CCOCCn1c(SC)nc2c1c(=O)[nH]c(=O)n2C | n | n | 20µM | 14µM | n
CC(C)[C@@H](CC(=O)N[C@@H]1CCCC[C@H]1C(=O)N[C@H](CC(=O)N[C@@H](CCC(=O)O)CC(=O)O)Cc1c[nH]c2ccccc12)NC(=O)C[C@H](Cc1ccccc1)NC(=O)[C@@H]1CCCC[C@H]1N | x | x | n | n | n
Cn1cccc1C(=O)NC(=O)COC(=O)c1ccc(O)cc1 | n | n | n | 3.16µM | n
O=C(CSc1ccc(F)cc1)N1CCN(S(=O)(=O)c2ccccc2)CC1 | n | x | x | 2.8µM | x
COc1ccc(N(CC(=O)NCc2ccc(C)cc2)S(=O)(=O)c2c(C)nn(C)c2C)cc1 | u | u | n | 25µM | n
O=C(O)c1cc([N+](=O)[O-])c(NCCC2=CCCCC2)c([N+](=O)[O-])c1 | x | x | x | 10µM | x
COc1ccc(C(c2nnnn2Cc2ccccc2)N2CCN(c3nc4ccccc4s3)CC2)cc1OC (configuration not stated) | u | n | n | n | n
N/C(Cc1ccc(Cl)cc1Cl)=N\OC(=O)c1ccccc1 | n | x | x | n | x
C[C@]1(OC(=O)/C=C\c2ccccc2)C[C@@H](O)[C@@]2(O)C=CO[C@@H](O[C@H]3O[C@@H](CO)[C@@H](O)[C@@H](O)[C@@H]3O)[C@H]21 | u | x | n | n | n
Cc1ccc(C2=C(Cl)C(=O)C(c3ccc(C)cc3)=C(Cl)C2=O)cc1 | x | x | 2.2µM | n[13.5 µM] | n[11.4 µM]
CCOC(=O)/C(=N/Nc1ccc(Cl)cc1)Sc1nnnn1-c1ccc(C)cc1 | u | u | n | n | n
CC(C)(C)n1nnnc1C(c1cccc(C#N)c1)N1CCN2CCCC2C1 (configuration not stated) | n | n | n | 20µM | n
CCOc1ccc(/C=C/[N+](=O)[O-])c2ccccc12 | u | n | 11.2µM | 28.2µM | u
CO[C@H]1C[C@@H]2CC[C@@H](C)[C@@](O)(O2)C(=O)C(=O)N2CCCC[C@H]2C(=O)OC([C@H](C)C[C@@H]2CC[C@@H](O)[C@H](OC)C2)CC(=O)[C@H](C)/C=C(\C)[C@@H](O)[C@@H](OC)C(=O)[C@H](C)C[C@H](C)/C=C/C=C/C=C/1C (some centres not stated) | x | x | n | 18µM! | n[0.00818 µM]
Cc1ccc(S(=O)(=O)NCC2CCC(C(=O)NCCCOC(C)C)CC2)cc1 (configuration not stated) | u | u | n | 0.71µM | n
SMILES | LMNA splice mod | PNC inhibitor | HPGD block | ALDH1A1 block | ALOX12 inhib
Cc1coc2c1C(=O)C(=O)c1c-2ccc2c1CCCC2(C)C | u | x | 15.8µM | 20µM | u
O=C(CSc1nc2cc(Cl)ccc2o1)N1CCOCC1 | n | u | n | n | n
O=C1CC(c2ccco2)CC(O)=C1C=NCCN1CCNCC1 (configuration not stated) | n | n | n | 13µM | n
COc1cc(CN(C(=O)COc2ccccc2Cl)c2ccccn2)cc(OC)c1OC | n | x | x | x | x
O=C1S/C(=C\C=C\c2ccco2)C(=O)N1c1ccccc1 | u | n | n | 20µM | n
CCN(CC)C(=O)CSc1nc2cc3c(cc2c(=O)n1Cc1ccc(C(=O)NCCc2ccc(OC)c(OC)c2)cc1)OCO3 | n | x | x | x | x
CCn1c(SCC(=O)Nc2cc(C)on2)nnc1-c1c[nH]c2ccccc12 | x | x | x | 28.2µM | x
